IL-1B inflam inh = blocks inflammasome-driven IL-1 beta release; THP-1 LPS/ATP IL-1B secretion, AlphaLISA, 16 h; active compounds read low; activity change, % at 57.5 µM; 4.7% of 360,000 active; in the data active means activity change below about -50%; inconclusive means mostly about -30% to -49%
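THP-1 cells pretreated 1 hr with compounds (up to 57.5 uM final), then stimulated with LPS (250 ng/mL final) plus ATP (1.25 mM final); secreted IL-1B measured by AlphaLISA after 16 hr, decreased signal indicating inhibition.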
HT1080 IDH1KD tx = kills HT-1080 cells with IDH1 knockdown; HT-1080 IDH1 knockdown viability, ATP luminescence, 48 h; Potency, µM (top dose mostly 46.1 µM), without a hit: top-dose activity, negative = toxicity, most hits filed as cytotoxic; 2% of 360,000 active; AID 686971;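 further: potency means the concentration at half of the fitted maximal effect; 0% = DMSO wells and -100% = cell-free medium wells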
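% activity derives from luminescence (CellTiter-Glo), normalised to DMSO and no-cell wells. HT-1080-IDH1KD cells, 750/well, had 48 h compound exposure at 37 °C.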
12-LOX inh = inhibitors of human 12S-lipoxygenase ALOX12; P18054; purified 12hLO, xylenol orange hydroperoxide absorbance; Potency, µM (titrated, usually from 108 µM), inactives show at the highest dose activity change, negative = inhibition, actives largely listed as inhibitors; 1.1% of 580,000 active; AID 1671190; further: potency means the concentration at half of the fitted maximal effect
Target sequence (P18054 whole entry, looked up): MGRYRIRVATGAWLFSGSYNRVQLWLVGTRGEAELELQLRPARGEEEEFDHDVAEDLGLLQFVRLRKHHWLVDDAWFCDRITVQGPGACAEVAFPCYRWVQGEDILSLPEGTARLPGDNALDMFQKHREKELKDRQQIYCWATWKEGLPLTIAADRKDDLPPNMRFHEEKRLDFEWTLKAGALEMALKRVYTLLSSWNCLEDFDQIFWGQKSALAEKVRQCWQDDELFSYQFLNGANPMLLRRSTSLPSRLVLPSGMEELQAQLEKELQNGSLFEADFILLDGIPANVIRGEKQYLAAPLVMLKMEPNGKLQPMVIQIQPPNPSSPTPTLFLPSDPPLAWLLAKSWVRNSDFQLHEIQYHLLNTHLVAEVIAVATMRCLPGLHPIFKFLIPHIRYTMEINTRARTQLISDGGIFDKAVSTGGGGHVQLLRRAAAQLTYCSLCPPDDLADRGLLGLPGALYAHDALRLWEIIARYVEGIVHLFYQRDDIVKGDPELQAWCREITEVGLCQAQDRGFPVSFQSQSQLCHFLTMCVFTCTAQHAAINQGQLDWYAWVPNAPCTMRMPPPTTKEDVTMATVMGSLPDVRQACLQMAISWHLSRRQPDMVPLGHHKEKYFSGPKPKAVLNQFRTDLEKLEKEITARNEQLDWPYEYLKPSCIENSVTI
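Hydroperoxide product was detected by ferrous iron/xylenol orange as the 573 to 405 nm absorbance ratio. Arachidonic acid at 40 uM (final) was turned over for 30 min at room temperature by 150 nM human 12hLO, pH 7.0 Hepes buffer, after 15 min compound preincubation.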
HT1080NT lethal = kills 2HG-producing HT-1080-NT fibrosarcoma cells; HT-1080-NT fibrosarcoma viability, CellTiter-Glo ATP luminescence, 48 h; AID 686970; 1.6% of 360,000 active; Potency, µM (doses to about 46.1 µM), for inactives: at the highest dose activity, negative = less viability, most hits filed as cytotoxic;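 further: NT is the 2HG producing partner of a matched IDH1 knockdown line; potency means the concentration at half of the fitted maximal effect; 0% = DMSO-treated cells and -100% = media-only wells without cells; nearly all actives have a fitted effect of over 55% in size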
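HT-1080-NT; 750 cells/well; 5% FBS RPMI; 48 h compound, 37 degrees C; CellTiter-Glo luminescence; curve fitting and curve-class assignment.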
TDP1 cell CPT = growth inhibition of DT40 Tdp1-/-;hTDP1 cells with camptothecin (screen for TDP1 inhibitors). Potency, µM (highest dose often 46.2 µM), for inactives: top-dose activity change, negative = growth inhibition, hits mostly inhibitors. 12% of 420,000 active. chicken DT40 Tdp1-/-;hTDP1 cells + 20 nM CPT, ATP luminescence, 48 h; further: potency means the concentration at half of the fitted maximal effect; nearly all actives have a fitted effect of over 55% in size
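Chicken DT40 Tdp1-/- cells stably complemented with human TDP1 were seeded at 400 cells/well in medium containing 20 nM camptothecin, exposed to pin-transferred compounds, and grown at 37 °C for at least 48 hr. Viability was read as ATP luminescence.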
TDP1 cell noCPT = qHTS for Inhibitors of human tyrosyl-DNA phosphodiesterase 1 (TDP1): qHTS in cells in absence of CPT | DT40 Tdp1-/- hTDP1 cells, no CPT, ATP luminescence, 48 h | Potency, µM (series often up to 46.2 µM), for the others: top-dose activity change, negative = growth inhibition, most hits filed as inhibitors | 15% of 420,000 active | AID 686978, 2013; further: potency means the concentration at half of the fitted maximal effect; nearly all actives have a fitted effect of over 55% in size
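Readout: luminescence from CellTiter-Glo after 30 min in the dark at RT. Cells: DT40 Tdp1-/- with stable hTDP1, 400/well. Exposure: compounds alone, ≥48 hr, 37 °C.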
Starred values were filed as active, the others as inactive; i = inactive; ? = inconclusive; . = not tested or not shown; [ ] = remark or other dose. Shown is part of a subset that was picked to be rich in hits. Unless noted, the call rests on the fitted dose curve; in most records, active means well fitted curve in the direction sought with a large enough effect; inconclusive means small, poorly fitted or top-dose-only effect, or another doubt; inactive means no such curve, though single readings can be large; an effect the other way counts as inactive or inconclusive. Unless noted, on the % scale 0 is the no-effect control and ±100 the full control effect.

SMILES	IL-1B inflam inh	HT1080 IDH1KD tx	12-LOX inh	HT1080NT lethal	TDP1 cell CPT	TDP1 cell noCPT
CCN(CC)C(=O)c1cccc(-c2csc(C(C)(O)c3ccc(F)c(F)c3)n2)c1 (stereo not given)	-8	?	.	?	?	21µM*
O=c1cc2nc(-c3ccccc3)nc(SCc3cccc(Br)c3)n2[nH]1	.	.	-19%	.	?	9.2µM*
CC(O)(c1ccc(F)c(F)c1)c1nc(-c2cccc(C(=O)O)c2)cs1 (stereo not given)	15	0%	-7%	2%	-27%	2%
Cc1cc(C)c(NC(=O)Cn2c(=O)n(-c3cccc(C(F)(F)F)c3)c(=O)c3c(C)c(C)sc32)c(C)c1	.	.	-9%	.	-17%	-5%
CCc1nc(NCCOC)c(C#N)c2c1CCCC2	.	.	18%	.	.	.
Cc1ccc(NC(=O)CSc2nnc(-c3ccc(Br)cc3)o2)c(C)c1	.	.	-16%	.	?	-53%
CCOC(=O)c1sc(NC(=O)c2ccc(Br)o2)cc1C	?	-24%	-5%	0%	?	16µM*
CCOC(=O)N1CCc2[nH]c3ccc(C)cc3c2C1	?	-23%	59%	?	15µM*	23µM*
Clc1ccc(CSCCSc2nc3ccccc3s2)cc1	.	.	-32%	.	.	.
CC/C(=N\NC(=O)c1nnn(-c2nonc2N)c1-c1cccc(OC)c1)c1ccc(C)cc1	0	5%	6%	21%	?	?
CCOc1ccc(/C=N/Nc2nc(C)cs2)c(O)c1	-10	-12%	?	-6%	10µM*	?
Cc1cccc(CN2C[C@@H](CO)[C@H](c3nc(C)no3)C2)c1	.	.	51%	.	.	.
O=C(Nc1ccc(Br)cc1)c1cc([N+](=O)[O-])cc([N+](=O)[O-])c1	-101*	0%	-1%	-10%	4.6µM*	?
Cc1cccc(NC(=O)c2cn(-c3ccccc3)nc2-c2ccccc2)c1C	.	.	-23%	.	?	21µM*
Cc1cccc(C)c1NC(=O)c1cn(-c2ccccc2)nc1-c1ccccc1	7	16%	-2%	16%	-2%	?
COc1ccc(/C=N/Nc2nncc3ccccc23)c(OC)c1	-16	12%	2%	8%	26µM*	?
C=CCC[C@@H](Cc1ccc(F)cc1)C(=O)OC[C@@H](NC(=O)[C@@H](CC=C)CC(=O)N[C@H](CO)Cc1ccccc1)C(C)(C)C	12	-20%	5%	?	23µM*	16µM*
CCOCC(=O)N1CCc2ccccc21	51	-7%	0%	-4%	0%	18µM*
CCCNc1c(NC(=O)Nc2ccccc2Cl)c(=O)oc2ccccc12	.	.	-22%	.	.	.
COc1ccc(C(=O)N[C@@H]2C=C[C@@H](c3c(C)nn(-c4ccc(C)c(Cl)c4)c3C)C2)cc1	.	.	0%	.	.	.
CCOC(=O)c1nc(Nc2ccc(C)cc2)c2ccccc2n1	?	-21%	163%	-21%	21µM*	13µM*
CC(C)CC(=O)Nc1nc(-c2ccc(S(=O)(=O)N3CCOCC3)cc2)cs1	i	-13%	-3%	?	13µM*	16µM*
Cc1ccc(-c2nnc(Nc3ccc(O)cc3)c3ccccc23)cc1S(=O)(=O)N1CCN(C)CC1	.	.	?	.	?	18µM*
Cc1ccc(C(=O)CSc2nc3ccccc3c(=O)[nH]2)cc1C	22	-28%	?	2%	?	?
CCC(COC)NC(=O)c1c(C)noc1-c1ccc(C(C)(C)C)cc1 (stereo not given)	.	.	17%	.	.	.
SMILES	IL-1B inflam inh	HT1080 IDH1KD tx	12-LOX inh	HT1080NT lethal	TDP1 cell CPT	TDP1 cell noCPT
Cc1[nH]c2ccccc2c1C(=O)C(=O)N(C)Cc1ccc(C(=O)NC2CC2)cc1	.	.	14%	.	.	.
O=c1ccn([C@@H]2O[C@H](CNCc3cccn3-c3nccs3)[C@@H](O)[C@H]2O)c(=O)[nH]1	0	17%	0%	16%	1%	-1%
Oc1ccc(C2=NN(c3ccccc3)C(c3ccc(F)cc3)C2)cc1 (stereo not given)	-98*	26µM*	?	18µM*	?	?
COc1ccccc1N(C)S(=O)(=O)c1ccc(Cl)c(C(=O)N2CCC2)c1	17	0%	-6%	1%	16µM*	?
COc1cccc(NC(=O)Cn2c(SCC(=O)N3CCOCC3)nc3ccccc32)c1	-14	-3%	14%	26%	-5%	-9%
CCOC(=O)C1=C(C)N(C[C@@H]2CC[C@@H](Cc3ccc(-c4ccccc4)cc3)O2)C(=O)NC1c1ccc(SCc2ccco2)c([N+](=O)[O-])c1 (stereo not given in full)	-16	-3%	18µM*	-1%	?	?
Cc1nc(SCC(=O)c2cc(C)n(C(C)C)c2C)n[nH]1	.	.	-1%	.	.	.
Cc1ccccc1-c1nc(CN2CCC(C(=O)O)CC2)c(C)o1	-7	3%	13%[57.4 µM]	3%	6%	-7%
O=C(CN1CCN(S(=O)(=O)c2ccc(F)cc2)CC1)Nc1ccc(F)cc1F	3	9%	2%	10%	-10%	?
CC1(c2ccc(Cl)cc2Cl)NC(=O)N(CC(=O)Nc2ccc3[nH]c(=O)[nH]c3c2)C1=O (stereo not given)	-12	-1%	?	2%	0%	-8%
O=C(Nc1ccccc1)c1cnc(N2CCN(Cc3cccc(C(F)(F)F)c3)C2=O)o1	.	.	-2%	.	.	.
CCC(=O)Nc1cccc(NC(=O)CSc2nc3c(c(=O)n(C)c(=O)n3C)n2C)c1	36	1%	-16%	1%	-7%	-15%
CCC(CC)NC(=O)Cc1c(C)[nH]c2ccc(F)cc12	.	.	4%	.	.	.
O=C(Nc1ccc2nc(SCC(=O)N3CCc4ccccc43)sc2c1)c1cccc(F)c1	.	.	-4%	.	3.7µM*	4.1µM*
CN(C)c1nc(N/N=C/c2ccccc2O)nc(Nc2ccc(F)cc2)n1	87	13µM*	-11%	?	2.3µM*	0.58µM*
CCN1CCN(C(=S)Nc2cccc(C(F)(F)F)c2)CC1	25	-13%	-8%	-8%	3%	-17%
COc1ccc(OCCCC(=O)Nc2cc(S(=O)(=O)N3CCCCC3)ccc2C)cc1	-7	-28%	7%	-22%	21µM*	?
CN1CCc2c(sc3nc(SCC(N)=O)n(-c4ccc(Cl)cc4)c(=O)c23)C1	10	0%	?	-1%	?	23µM*
